Compound activity as filed in PubChem.
D2 ag-1: D2 dopamine receptor (human) agonism; P14416; HEK293 T-REx D2 cells, calcium flux agonist mode; activation, % at 2 µM; hit rate 0.53% among 340,000;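 active = activation over 3 SD above normal in the single-dose calcium agonist read, cut at about 30% in these data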; also: 0% is about no effect
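In this primary screen, compounds producing a positive calcium signal within 180 s of addition to tetracycline-induced, force-coupled HEK293 Trex D2 cells are flagged; cells are dye-loaded with a no-wash calcium kit beforehand.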
D2 PAM-1: positive allosteric modulators of human D2 dopamine receptor | hit rate 0.23% among 360,000 | potentiation, % (no concentration beside the values) | AID 624464 | DiscoveRx D2 beta-arrestin cells, luminescence, 90 min; 100% = 57 uM dopamine signal; in the data active = potentiation above about 50%; inconclusive = mostly about 30% to 49%
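PathHunter beta-arrestin assay in DiscoveRx D2 cells. Compounds were added with an EC20 of dopamine (50 nM final) for 90 min at 37 deg C. Luminescence was read 1 h after detection reagent, with 57 uM dopamine as the EC100 control.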
D2 PAM-2: D2 dopamine receptor (human) potentiation; AID 485347; potentiation, % at 10 µM; HEK293 T-REx D2, calcium flux, EC20 dopamine potentiation; P14416; hit rate 0.34% among 340,000;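 active = potentiation over 3 SD above the plate norm, cut at about 30% in these data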; also: 0% is about no effect
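Potentiation of an EC20 dopamine calcium response is measured in a force-coupled, tetracycline-inducible Hek293 Trex D2 line. Compound-only kinetic reads over 180 s flag agonists before dopamine addition.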
Apoferritin bind: candidate novel general anesthetic via apoferritin binding | P02791 | apoferritin/1-aminoanthracene competitive binding, fluorescence | Potency, µM (highest dose often 77.5 µM), for inactives: at the highest dose activity change, negative = displacement, hits mostly inhibitors | hit rate 0.074% among 350,000; active = well fitted inhibition curve with a large enough effect; inconclusive = small, poorly fitted or top-dose-only effect; inactive = no such curve, though single readings can be large or run the other way; also: potency is read from the fitted curve at half-maximal effect; % is scaled to controls: 0 for no effect and ±100 for the full control effect; nearly all actives have a fitted effect of over 20% in size
Target sequence (P02791 2-175 limits assumed): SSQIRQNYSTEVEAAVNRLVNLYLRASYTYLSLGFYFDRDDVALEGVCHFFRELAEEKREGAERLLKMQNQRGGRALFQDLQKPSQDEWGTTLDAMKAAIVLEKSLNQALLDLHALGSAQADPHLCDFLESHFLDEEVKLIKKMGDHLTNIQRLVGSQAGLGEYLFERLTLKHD
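Read-out: endpoint 1-AMA fluorescence, excitation 380 nm and emission 535 nm, after compounds sit 10 min at room temperature with 10 uM horse-spleen apoferritin in 50% saturated 1-AMA/PBS. Values come from four-parameter Hill fits.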
D2 antagonist: antagonists of human D2 dopamine receptor; P14416; HEK293 TREx D2 cells, calcium flux, dopamine EC80; inhibition, % at 10 µM; hit rate 2% among 340,000; AID 485344; in the data active = inhibition above about 30%; inactive = below that, where a call was filed; also: 0% is about no effect
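Overnight-induced (tetracycline, 30 C) HEK293 T-REx cells carrying force-coupled D2 receive a no-wash calcium dye, then compound, then EC80 dopamine at 180 s; signals are read kinetically throughout.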
D2 ag-2: agonists of human D2 dopamine receptor (beta-arrestin); P14416; DiscoveRx PathHunter D2 beta-arrestin, luminescence, 90 min; 100% = 57 uM dopamine signal; activation, % (test concentration not listed); hit rate 0.084% among 360,000; AID 624465; in the data active = activation above about 40%; inconclusive = between about 15% and that limit
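Agonist mode: compounds alone added to overnight-plated D2 PathHunter cells for 90 min at 37 C, with 57 uM final dopamine (EC100) defining full response. Beta-arrestin recruitment detected by chemiluminescent reagent, read after 1 h at ambient temperature.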
* marks the source's active call; other numbers are inactive results; ? = inconclusive; . = not tested or not shown. The list is not random: actives were taken first. Their share in the collection is about 2.5%.

SMILES	D2 ag-1	D2 PAM-1	D2 PAM-2	Apoferritin bind	D2 antagonist	D2 ag-2
CCOc1ccccc1NC(=O)NNS(=O)(=O)c1ccc([N+](=O)[O-])cc1	0	18	5	-9%	-5	-4
COc1cccc(-c2cnc(C(O)c3ccc(C)cc3C)[nH]2)c1 (configuration not stated)	.	-13	.	.	.	-3
COc1ccc(CCn2nc(C)c([N+](=O)[O-])c2C)cc1	-1	-6	-16	-7%	32*	2
Cc1ccc(CN2CC(C(=O)Nc3ccc(C)c(S(=O)(=O)N4CCCCC4)c3)CC2=O)cc1 (configuration not stated)	.	-4	.	.	.	-1
CCOc1cccc(CNc2ccc(O)cc2)c1OCc1ccc(Cl)cc1	0	91*	-7	?	-15	?
CN1CCN(c2ccc(Cl)cc2NC(=O)CC2OC(=O)c3ccccc32)CC1 (configuration not stated)	1	-28	-14	.	38*	-7
COc1cccc(C(NC(C)=O)c2nc(-c3ccccc3C)cs2)c1 (configuration not stated)	.	-3	.	.	.	78*
COc1ccc(NC(=O)CC2C(=O)N(c3ccccc3)C(=O)N2CCc2cccs2)cc1 (configuration not stated)	0	-2	-2	-12%	1	-4
CC(=O)NC(C)CCc1ccccc1 (configuration not stated)	1	-3	8	5%	-11	0
Cc1cc(C)c(S(=O)(=O)N2CCN(C(=O)N(C)C)CC2)c(C)c1	0	-6	32*	-7%	-5	-1
COc1ccc(/C=C2\SC(N)=NC2=O)cc1Br	0	0	-2	-20%	-8	2
Cc1cccc(NC(=O)Cn2c(=O)ccc3cc(S(=O)(=O)N4CCCC4)ccc32)c1C	0	.	-2	-7%	.	.
Cc1ccc(CC(=O)Nc2ncc([N+](=O)[O-])s2)cc1	2	67*	4	-22%	17	-4
CC(C)n1cc(/C=N\NC(=O)c2cc3c(ccc4ccccc43)o2)c2ccccc21	-1	-5	-4	-13%	0	2
CC(C)Cn1cnc2c1c(=O)n(CC(=O)NC(=O)NC(C)(C)C)c(=O)n2Cc1ccccc1	0	2	31*	-7%	14	-3
Cc1ccc(N(C(=O)c2csnn2)C(C(=O)NC(C)(C)C)c2cccs2)cc1 (configuration not stated)	0	-9	9	-8%	7	-1
c1ccc(-c2csc3nnc(SCc4ccc5c(c4)OCCO5)n23)cc1	1	-7	43*	-3%	10	-3
COc1ccc(N=Nc2nc3ccc(Br)cc3n2C)cc1	0	-46	33*	-19%	23	-7
CCOc1ccccc1-n1c(SCC(=O)NC)nnc1-c1ccco1	0	-3	10	-14%	-2	0
COc1ccc(C(=S)NCS(=O)(=O)c2ccc(C)cc2)cc1	0	-19	9	?	11	-4
CCOC(=O)C1=C(C)N(CCCCCC(=O)O)C(=O)NC1c1ccc([N+](=O)[O-])cc1 (configuration not stated)	31*	-10	-18	-15%	8	-5
CCOC(=O)C1=C(c2ccccc2)OC(N)=C(C#N)C1C(C)C (configuration not stated)	0	18	8	-15%	1	0
CCOC(=O)N1CCC(NC(=O)Cc2ccccc2)CC1	0	-16	-3	5%	-1	-5
O=C(Nn1cnnc1)C(Sc1ccccc1)c1ccccc1 (configuration not stated)	0	-6	8	-8%	-8	-2
CCc1ccc(N2CCN(CCNC(=O)Nc3ccccc3)CC2)cc1	.	10	.	-1%	74*	8
Cc1ccc(NC(=O)c2nc(S(=O)(=O)Cc3ccc(F)cc3)ncc2Cl)cc1C	2	.	-7	?	.	.
CC(Oc1ccc2ccc(=O)oc2c1)C(=O)NC(Cc1c[nH]c2ccc(O)cc12)C(=O)O (configuration not stated)	-1	7	-24	-6%	44*	9
CCOC(=O)c1c(C)[nH]c(C)c1S(=O)(=O)NCC1CCN(Cc2ccccc2OC)CC1	-1	-30	-24	-2%	33*	-6
CCCCCCC(=O)Nc1c(O)c2ccccc2[nH]c1=O	-1	-21	-6	-10%	-4	-3
